The whole screen tested about 320,000 compounds, of which about 9,100 (2.8%) were called active. About 3% were inconclusive and are not listed. The entries come from a sample that favours actives as a whole. Values without a mark were called inactive. Calls follow the shape of the dose curve; as a rule, active = well fitted activation curve with a large enough effect; inconclusive = small, poorly fitted or top-dose-only effect; inactive = no such curve, though single readings can be large or run the other way.
Test: qHTS Assay for Rab9 Promoter Activators; also: nearly all actives have a fitted effect of over 60% in size; as to activation, negative = inhibition: % of control where 0% means no effect
Conditions: Huh7 Rab9 promoter-luciferase reporter, luminescence, 24 h; series mostly up to 9.22 µM; activation, negative = inhibition: at the top concentration
Summary of the method: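 Luciferase signal after 10 min detection reagent at ambient indicates Rab9 promoter upregulation; stably transfected Huh7 cells were treated 24 h with compound in DMSO at 37 °C, 5% CO2.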
Potency is read from the fitted curve at half-maximal effect.

| Structure (SMILES) | activation, negative = inhibition | Potency |
| --- | --- | --- |
| Cc1ccc(NC(=O)c2csc3c2CCCC3)cc1 | – | 1410 nM (active) |
| Cc1cccc(-n2ncc3c(N4CCc5ccccc54)ncnc32)c1 | – | 2000 nM (active) |
| O=C(NCc1ccccc1CN1CCCC1)C1CCN(S(=O)(=O)c2ccc(Cl)cc2)CC1 | -2.56% | – |
| Cc1ccc(SCCSc2ncccn2)cc1 | – | 2000 nM (active) |
| NC1CCN(O)C1=O (centres undefined) | -1.45% [at 46.1 µM] | – |
| Cc1cccc(-c2noc(CCC(=O)NC3CCCC3)n2)c1 | 10.7% | – |
| CN(CCN1CCOCC1)Cc1nc(-c2ccc3c(c2)OCO3)no1 | 2.86% | – |
| CC(C)(C)C1C/C(=C/c2ccco2)C(=O)/C(=C/c2ccco2)C1 (centres undefined) | -4.64% | – |
| Cc1cc(N/C=C\C(=O)c2ccc(Cl)c(Cl)c2)no1 | – | 2820 nM (active) |
| COc1ccc(OC)c(/C=C/C(=O)c2ccc3c(c2)OCO3)c1 | -4.56% | – |
| CCc1nc(Nc2ccc(NC(C)=O)cc2)c2oc3ccccc3c2n1 | 11.8% | – |
| COc1ccc(C(=O)NC(=S)Nc2ccc(Cl)cn2)cc1OC | -0.572% | – |
| CCOC(=O)C1CCN(C(=O)c2cccc(S(=O)(=O)N(CC)c3ccccc3)c2)CC1 | -4.21% | – |
| COc1cc(CC(=O)NCc2cccs2)cc(OC)c1OC | 1.53% | – |
| O=C(Nc1ccccc1Cl)O/N=C(/c1ccccc1)c1ccccn1 | 9.2% | – |
| O=C1COc2ccc(C(=O)CSc3ccc(Br)cc3)cc2N1 | 7.8% | – |
| C/C(=N\Nc1ccc(S(N)(=O)=O)cc1[N+](=O)[O-])c1cccs1 | 8.35% | – |
| CCOC(=O)c1sc(=NC(=O)c2ccc(Br)cc2)n(C)c1C | 0.397% | – |
| COc1ccc2oc(=O)c(C(=O)N3CCCc4ccccc43)cc2c1 | -2.67% | – |
| CCOCC(=O)NCc1ccc2c(c1)cc(C)n2C | 0.0404% | – |
| Cc1nc2ccccc2cc1C(=O)N/N=C/c1ccc([N+](=O)[O-])cc1 | -2.69% | – |
| COc1ccc(C(=O)NCC2CCCCC2)cc1S(=O)(=O)N1CCCC1 | 0.873% | – |
| O=C(OCc1cc(=O)n2ccsc2n1)C1(c2ccc(Cl)cc2)CC1 | -7.77% | – |
| O=c1ccc(S(=O)(=O)N2CCCC2)cn1Cc1nc(-c2ccccc2)no1 | -5.62% | – |
| O=C(Nc1ccnc(-c2ccncc2)n1)c1cccs1 | -2.43% | – |
| Nc1ccn(CC(=O)N2CCN(c3ccccn3)CC2)c(=O)n1 | -3.9% | – |
| OCCCN1c2ccccc2Nc2nnc(-c3ccccc3)cc21 | – | 2000 nM (active) |

| Structure (SMILES) | activation, negative = inhibition | Potency |
| --- | --- | --- |
| Cc1nn(C(C)C(=O)N2CCOCC2)c(=O)c2nn(-c3ccccc3)c(C)c12 (centres undefined) | -3.34% | – |
| Cc1[nH][nH]c(=O)c1N=Nc1ccccc1 | 12% | – |
| COc1ccc(S(=O)(=O)Nc2ccc3cn[nH]c3c2)cc1[N+](=O)[O-] | 7.24% | – |
| COc1ccc2c3c(c(=O)oc2c1)C1O[C@](CCCCN2C(=O)c4ccccc4C2=O)(Cc2c1ccc1ccccc21)O3 | -1.17% [at 1.84 µM] | – |
| O=C(CCNC(=O)c1ccc(Br)cc1)NCC(c1ccco1)N1CCCCC1 (centres undefined) | -0.0856% | – |
| COc1ccc(/C(C)=N/Nc2cc(C(F)(F)F)ccc2Cl)c(OC)c1 | -5.83% | – |
| CN(C)c1ccnc2sc3c(=O)n(Cc4ccccc4)cnc3c12 | -4.33% | – |
| O=C(/C=C/c1ccco1)NC(=S)Nc1ccccc1Br | -1.03% | – |
| O=C(CSC(=S)N1CCCCC1)c1c(F)cccc1F | – | 1410 nM (active) |
| O=C(NCCC1=CCCCC1)c1ccc(Cl)c([N+](=O)[O-])c1 | 3.78% | – |
| CNS(=O)(=O)c1ccc(NC(=O)Nc2ccc3c(c2)OCO3)cc1 | – | 3550 nM (active) |
| CCOC(=O)c1cc(-c2ccccc2C)n(Cc2cc(C)no2)n1 | -3.28% | – |
| Cc1ccc(C)c(C(=O)COC(=O)Cn2[nH]c(=O)c3ccccc3c2=O)c1 | 0.526% | – |
| CCCn1nc(C(=O)NNC(=O)CCOc2ccccc2OCC)c2ccccc2c1=O | -1.1% | – |
| COc1ccc2nc(C)cc(Nc3cccc(C(=O)O)c3)c2c1 | 0.435% | – |
| Cc1ccc(F)cc1S(=O)(=O)Nc1cccc(C(=O)N2CCCC(C(N)=O)C2)c1 (centres undefined) | -1.43% | – |
| CCNC(=O)CC1C(=O)N(c2ccc(OC)cc2)C(=S)N1CCc1ccncc1 (centres undefined) | 1.18% | – |
| Cc1cccc(NC(=O)CN2CCN(C(=O)C3CCN(C(=O)/C=C/c4ccccc4)CC3)CC2)c1C | -2.92% | – |
| CC(=O)Nc1ccccc1C(=O)C(=O)Nc1ccc(F)cc1 | – | 2510 nM (active) |
| Nc1ccc(-n2nncc2-c2ccco2)cc1 | -10.6% | – |
| CC(C)CC(=O)N/C(N)=N/c1nc2ccccc2s1 | – | 2820 nM (active) |
| Cc1nc(-c2ccc(F)cc2)c(CC(=O)N(C)CC(=O)Nc2c(C)cccc2C)s1 | 7.06% | – |
| N#Cc1ccc(OCc2nnc(-c3ccc([N+](=O)[O-])cc3)o2)cc1 | 29.6% | – |
| O=C(Nc1cc(C(F)(F)F)ccc1Cl)c1cc2nc3c(c(C(F)(F)F)n2n1)CCCC3 | – | 1780 nM (active) |
| COc1ccc(/C=N/NC(=O)c2ccc3c(c2)OCCO3)c(OC)c1 | 1.01% | – |
| CN(C)S(=O)(=O)c1ccc(C(=O)NCC2(N3CCOCC3)CCCCC2)cc1 | 0.588% | – |
| CCCCc1ccc(NS(=O)(=O)c2cccc(C(=O)N3CCCN(C)CC3)c2)cc1 | -0.577% | – |

Source: PubChem BioAssay AID485297 (National Center for Advancing Translational Sciences (NCATS), 2010)
